Results published in ChEMBL document CHEMBL3988442, “University of Dundee, Small-Polar-MMV Screening Library” (2021).
Screen size: about 48,000 compounds; about 13,000 (27%) showed an effect of 50% or more. This is one part of the list.

System: Wolbachia pipientis
Experiment: Anti-Wolbachia Cell-Based Screen
Assay type: functional
Design: scale not given: in the data most compounds retested in dose-response had high values
Conditions: 5 µM

Row | SMILES | Percent Effect [%]
1 | CNC(=O)COC1COC2(CCN(c3ccc(C)nn3)CC2)C1.O=C(O)C(F)(F)F (stereo not drawn) | -17.84
2 | CN(C)C(=O)CO[C@@H]1CN(Cc2ccccc2)[C@@H]2CCCO[C@@H]21 | -2.745
3 | COCCN(Cc1ccc(F)cc1Cl)C(=O)c1cc(C)no1 | 3.523
4 | CN(CC(=O)Nc1ccccc1C(=O)NC1CC1)Cc1ccccc1Cl | 6.232
5 | CC(Cn1cccn1)NC(=O)Nc1ccc(N2CCCCC2)nc1 (stereo not drawn) | -23.5
6 | O=C1OCCN1Cc1cccc(F)c1C(F)(F)F | -13.53
7 | Cc1n[nH]c(C)c1-c1nccnc1CC1CCCN(C)C1 (stereo not drawn) | 113
8 | Cc1cc(-c2cnc(N3CCOCC3)nc2-c2ccc(C)s2)on1 | 90.53
9 | COC[C@@]12CCO[C@@H]1CCN(Cc1sccc1C)C2.O=C(O)C(F)(F)F | 9.781
10 | CC(C)CCN1CCCC(Cn2cc(CCO)nn2)C1 (stereo not drawn) | -4.048
11 | COc1ccc(-n2ccc(C(=O)N3CCC(C(N)=O)C3)n2)cc1 (stereo not drawn) | -0.5166
12 | CNC(=O)[C@@H]1CC[C@@H]2[C@@H](CCN2Cc2ccccc2F)O1.O=C(O)C(F)(F)F | -4.389
13 | Cn1nc(COc2cncnc2)c2c1CCN(Cc1ccco1)C2.O=C(O)C(F)(F)F | 2.599
14 | CSCCC(O)C(=O)N1CCCN(Cc2cccnc2)CC1 (stereo not drawn) | -2.174
15 | Cc1nc(C)n(CC2CCCCN2Cc2ncc(C(C)(C)C)o2)n1 (stereo not drawn) | 8.215
16 | CN(C)C(=O)CNC(CC(F)(F)F)c1ccc(Cl)cc1 (stereo not drawn) | 1.329
17 | Fc1ccc(CN2CCCC(Cn3cncn3)C2)c2ncccc12 (stereo not drawn) | 0.09463
18 | COc1ncc(CN2CCOC(Cc3cccc4ccccc34)C2)cn1 (stereo not drawn) | -6.808
19 | CCOc1ccccc1N(C)C(=O)c1ccc(Cl)cn1 | -0.6778
20 | CCNC(=O)CNS(=O)(=O)c1cc(Br)ccc1F | -3.098
21 | CC(C)C(=O)Nc1ccc2c(c1)ncn2CC(=O)NCCN(C)C | 87.82
22 | Cc1cc(C)nc(Nc2cc(C)nc(C3CCN(C(=O)CO)C3)n2)n1 (stereo not drawn) | 114
23 | CCC(C)N(Cc1cccnc1)C(=O)CCSC (stereo not drawn) | -1.177

Row | SMILES | Percent Effect [%]
24 | Cc1ncsc1C(=O)N1CCCC(c2cc(C(F)F)n3ncnc3n2)C1 (stereo not drawn) | 110.2
25 | NC(=O)c1cccc(CCNC(=O)N2Cc3ccccc3C2)c1 | 2.881
26 | O=C(NCCCn1ccnc1)Nc1ccn(CCc2ccccn2)n1 | -2.122
27 | CN1CC(=O)c2sc(NCCc3ccccc3)nc2C1 | 91.14
28 | COCc1nc(CNC(=O)c2cc(C)c(C)[nH]c2=O)no1 | -2.692
29 | O=C(CC1CC1)N1CCn2cc(Cn3cncn3)nc2C1 | 0.5446
30 | c1cnc(N2CCCC(c3cncc(-n4ccnc4)n3)C2)nc1 (stereo not drawn) | 115.9
31 | CC(C)N1CCC(C(=O)NC[C@H]2CCc3ccccc3O2)CC1 | -3.949
32 | CCC(Cn1ccnc1)n1cnc2c(C)csc2c1=O (stereo not drawn) | 163.7
33 | Cc1ccc(-c2nnc(CN3CCOCC(CO)C3)o2)n1C (stereo not drawn) | -20.97
34 | CC(O)(CNC(=O)NCc1cccc(-n2cncn2)c1)c1ccco1 (stereo not drawn) | 22.01
35 | CSCCC(NC(N)=O)C(=O)N1CCC(Cc2ccccc2)CC1 (stereo not drawn) | -1.467
36 | COc1ccc2c(ccn2CC(=O)N2CCCC2c2cnn(C)c2)c1 (stereo not drawn) | 0.9225
37 | COCCC(=O)N(C)CCC1=CCN(C)CC1 | 102.2
38 | CNc1cc(CNC(=O)c2ccccc2OC)nc(-c2ccncc2)n1 | 104.1
39 | O=C(CN1C(=O)CCC1=O)NCCc1nc(C2CC2)cc(C(F)(F)F)n1 | 102.8
40 | NCc1cn(-c2ccccc2C(=O)NCc2cccc(Cl)c2)cn1 | -5.254
41 | Cc1c(NC(=O)C(C)N(C)C)c(=O)n(-c2ccccc2)n1C (stereo not drawn) | 117.4
42 | CN1CCCN(C(=O)c2ccnn2-c2ccc3ccccn23)CC1.O=C(O)C(F)(F)F | 83.85
43 | Cc1ncsc1CCC(=O)NC1CCN(c2ncccc2C#N)CC1 | 5.658
44 | COc1ccc(CCn2cnnc2[S+](C)[O-])cc1 (stereo not drawn) | -1.402
45 | Cc1nc2c(c(N3CCC4(CCCNC4=O)C3)n1)CCC2 (stereo not drawn) | 3.026
46 | COCc1cnc2n1CCN(C(=O)c1oc3ccccc3c1C)C2C (stereo not drawn) | -7.418

Row | SMILES | Percent Effect [%]
47 | COc1ncccc1CNC(=O)C1=NN(c2ccccc2)C(=O)CN1 | 17.13
48 | Cc1cc(NC(=O)NCCc2cccnc2)n(C)n1 | -22.8
49 | CSCC(C)(O)CNC(=O)c1cc(Br)ccc1Cl (stereo not drawn) | 7.074
50 | COc1ccc(Oc2ncccc2NC(=O)N2CCOCC2)cc1 | 2.048
51 | O=c1[nH]nc2n1CCN(S(=O)(=O)c1ccccc1Cl)C2 | -39.65
52 | CCc1c(C(=O)N2CCN(CC(N)=O)CC2)cnn1C(C)(C)C | 15.08
53 | COCC(=O)N1CCN(C)CC(Cc2cc(N(C)C)ncn2)C1 (stereo not drawn) | 95.35
54 | COC(=O)c1ccc(S(=O)(=O)NC2CNC(=O)C2)cc1 (stereo not drawn) | 131
55 | CN(C)C(=O)[C@@H]1CCO[C@@H]2CCN(c3ncccn3)C[C@@H]21.O=C(O)C(F)(F)F | 0.2661
56 | CCCC(=O)NCc1cccc(C(=O)OC)c1 | -9.94
57 | O=C(O)C(F)(F)F.O=C(O)C(F)(F)F.c1cc(CN2CCCn3cnc(COCC4CC4)c3C2)ccn1 | -1.984
58 | CN(C)C(=O)CN(C)C(=O)c1cccn1CCc1ccccc1 | -9.709
59 | CCC(CC)CN1CCCn2nc(CNC(=O)COC)cc2C1 | 4.127
60 | CCc1csc(C2CCCN(C(=O)C3=NN(CC)C(=O)CC3)C2)n1 (stereo not drawn) | 7.447
61 | CCSCCn1c(=O)n(Cc2ccc(F)cc2)c2ncc(C(=O)O)cc21 | -21.36
62 | Cn1ccnc1CN1CCC2(CC1)CCN(c1ccccc1)C2=O.O=C(O)C(F)(F)F | 113.1
63 | O=C1CC(c2cccs2)c2cnn(C3CCCC3)c2N1 (stereo not drawn) | 48.91
64 | CCN1CCN(c2ccc(C(=O)NCCn3ccnc3)cc2F)CC1 | -30.24
65 | O=C(c1c[nH]cn1)N1CCCn2c(nnc2Cn2cccc2)C1 | 4.942
66 | O=C1CC(c2cccc(O)c2)c2sc(C(=O)O)c(-c3ccccc3)c2N1 (stereo not drawn) | 10.05
67 | COCC1CCN(C(=O)c2cc(O)nc(CC(C)C)c2)CC1 | 9.231
68 | O=C(O)C(F)(F)F.O=S(=O)(C1CC1)N1Cc2[nH]nc(COCC3CC3)c2C1 | -8.849
